This is an account of results in PubChem BioAssay (NCATS).

Molecules are shown by their SMILES. “And” between values parts separate entries of the source, which are not always exact repeats. Identical values can stand only once. Results filed as inconclusive are left out. The source made the active and inactive calls. Unless noted, the call rests on the fitted dose curve; in most records, active means well fitted curve in the direction sought with a large enough effect; inconclusive means small, poorly fitted or top-dose-only effect, or another doubt; inactive means no such curve, though single readings can be large; an effect the other way counts as inactive or inconclusive.

Test [1] in a line: Cell Viability - Hek293 (AID 427;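 active means compounds whose dose-response curve shows a full or clear partial loss of cell viability, called from curve shape rather than a numeric limit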;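 further: potency means the concentration at half of the fitted maximal effect; cells exposed to compound for 40 hours at 37 °C before reading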). As to conditions: qHTS. The method in brief: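 HEK293 cells in complete medium were exposed to compound for 40 hr at 37 °C, then cellular ATP was read by CellTiter-Glo luminescence. Data were normalized to DMSO (basal) and 100 uM tamoxifen (100% inhibition), and AC50 came from Hill fits.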
In general terms: In qHTS, concentration-response curves come from the screen itself.

The nature of test [2]: Cell Viability - NIH 3T3 (AID 541).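 Further: plate controls were DMSO alone for no effect and tamoxifen positive control for full effect; nearly all actives have a fitted effect of over 25% in size.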 The following applies: NIH 3T3 cell viability, qHTS; activity change, negative = cytotoxicity: at 92.2 µM (top of the series). The procedure, abridged: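 Cells seeded at 1000/well, rested 5 hr at 37 °C, then dosed and incubated 40 hr at 37 °C. CellTiter-Glo added, 20 min room temperature, luminescence read. AC50 by Hill fit.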
Test [3] in a line: Cellular Toxicity (caspase-3) HepG2 (AID 654).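 Further: cells exposed to compound for 16 hours before reading; 0% = DMSO alone and 100% = caspase signal from 100 µM tamoxifen.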 The following applies: HepG2 caspase-3 activation, luminescence, 0% = DMSO only, 100% = tamoxifen; series mostly up to 92.2 µM. The method in brief:
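Caspase 3/7 activation in HepG2 is measured as rising luminescence after a 16 hr treatment at 37 °C. Values are scaled between DMSO basal and 100 uM tamoxifen, and AC50 is fitted with the Hill equation.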

The nature of test [4]: Cellular Toxicity (caspase-3) Hek293 (AID 664). As to conditions: HEK293 caspase-3 activation, DMSO = 0%, 100 µM tamoxifen = 100%; series mostly up to 92.2 µM. The method in brief: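 qHTS, HEK293 (human embryonic kidney), 16 h cpd exposure in complete medium. Caspase-3/7 activation = luminescence increase; normalized to DMSO/100 uM tamoxifen; Hill-fit AC50.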
Test [5] in a line: Cellular Toxicity (caspase-3) NIH 3T3 (AID 666).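 Further: caspase signal read after 16 h compound exposure; 0% = DMSO basal and 100% = 100 µM tamoxifen stimulation.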 The following applies: NIH 3T3 caspase-3 activation, apoptosis/toxicity, 0% DMSO, 100% is 100 µM tamoxifen; series mostly up to 92.2 µM. The method in brief:
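Cells were plated at 1000 per well and incubated 5 hr at 37°C, then compound was added for 16 hr. Caspase-Glo 3/7 reagent followed for 20 min at room temperature before luminescence was read.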

Test [6] in a line: MultiTox-Fluor Cytotoxicity Assay - LYMP1-003 - Live Cells (AID 962).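 Further: 0% = DMSO only and full loss = 92 µM tetraoctylammonium bromide; cytotoxic hits lower the live-cell protease signal.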 The following applies: LYMP1-003 lymphoblastoid cells, MultiTox-Fluor live-cell protease fluorescence; series mostly up to 92.2 µM. The procedure, abridged:
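Acute cytotoxicity is scored as a drop in live-cell protease activity in human lymphoblastoid LYMP1-003 cells after 16 hr compound exposure at 37 C. AC50 values come from Hill-equation modelling of concentration-response data.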

Test [7] is described as follows: Cell Viability - LYMP2-005 (AID 967).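 Further: plate controls were DMSO only for no effect and 92 µM tetraoctylammonium bromide control for full effect.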 As to conditions: LYMP2-005 lymphoblastoid cell viability; series mostly up to 92.2 µM. The method in brief:
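CellTiter-Glo luminescence (cellular ATP) read-out; LYMP2-005 lymphoblastoid cells, 2500/well, 5 h pre-incubation, then 24 h compound exposure at 37 C in complete medium. Tetraoctylammonium bromide positive control; AC50 by standard Hill fit.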

Test [8] in a line: Cell Viability - LYMP2-009 (AID 968).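 Further: 0% = DMSO alone and the full-kill end = tetraoctylammonium bromide at 92 µM; nearly all actives have a fitted effect of over 55% in size.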 The following applies: LYMP2-009 lymphoblastoid cell viability; series mostly up to 92.2 µM.
Test [9] in a line: Cell Viability - LYMP2-017 (AID 972).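 Further: cells exposed to compound for 24 hours at 37 °C; on the % scale 0 is the no-effect control and ±100 the full control effect; nearly all actives have a fitted effect of over 55% in size.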 The following applies: LYMP2-017 lymphoblastoid cell viability; series mostly up to 92.2 µM. The procedure, abridged: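 Cytotoxicity is scored as a concentration-dependent drop in cellular ATP in a human lymphoblastoid line after 24 hr treatment at 37 C. Values are AC50s from Hill-equation modelling.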
Test [10] is described as follows: Cell Viability - LYMP2-019 (AID 973).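 Further: 0% = DMSO alone and full effect = 92 µM tetraoctylammonium bromide; nearly all actives have a fitted effect of over 55% in size.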 The following applies: LYMP2-019 lymphoblastoid cell line viability; series mostly up to 92.2 µM. The procedure, abridged:
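Cytotoxicity is scored as a concentration-dependent drop in cellular ATP after cells (2500/well) receive compound for 24 hr at 37 C. Tetraoctylammonium bromide serves as positive control.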

The nature of test [11]: Cell Viability - LYMP2-021 (AID 974).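 Further: compound exposure lasts 24 hours at 37 °C; on the % scale 0 is the no-effect control and ±100 the full control effect; nearly all actives have a fitted effect of over 55% in size.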 The following applies: LYMP2-021 lymphoblastoid cells viability; series mostly up to 92.2 µM. The method in brief: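 Loss of cellular ATP, measured with a luciferase-based CellTiter-Glo readout, serves as the toxicity signal in human lymphoblastoid cells treated for 24 hours at 37 C. Potency is reported as AC50 from a standard Hill model.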

Test [12] can be described thus: Cell Viability - LYMP2-016 (AID 984). The following applies: LYMP2-016 lymphoblastoid cell viability, qHTS; series mostly up to 92.2 µM. The procedure, abridged: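 Human lymphoblastoid cells (LYMP2-016), 2500/well in complete medium, preincubated 5 hr at 37 C, then compound-treated 24 hr at 37 C. Intracellular ATP read by CellTiter-Glo luminescence after 30 min at room temperature; AC50 from Hill-equation concentration-response fits.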

A short description of test [13]: Cell Viability - LYMP2-022 (AID 987). The following applies: LYMP2-022 lymphoblastoid cell viability; series mostly up to 92.2 µM. The procedure, abridged:
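Cells were seeded at 2500 per well, rested 5 hr at 37 C, and treated with titrated compounds for 24 hr at 37 C. Cellular ATP was then quantified by luciferase luminescence, and AC50 values were derived from Hill-modelled concentration-response curves.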

Test [14] in a line: Cell Viability - LYMP2-026 (AID 989). Further: on the % scale 0 is the no-effect control and ±100 the full control effect; nearly all actives have a fitted effect of over 50% in size. As to conditions: LYMP2-026 lymphoblastoid cell viability, qHTS; series mostly up to 92.2 µM. The procedure, abridged: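 Cells are seeded at 2500 per well and held 5 hr at 37 C. Compounds are added in concentration series for 24 hr, then CellTiter-Glo reagent is applied and luminescence read.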
Test [15] is described as follows: qHTS assay for small molecule agonists of retinoid X receptor alpha signaling (AID 588544). As to conditions: HEK293T RXRa-UAS-bla, beta-lactamase reporter, 18 h; 530 nm emission.
A short description of test [16]: qHTS assay for small molecule antagonists of retinoid X receptor alpha signaling (AID 588546).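 Further: cells stimulated with 9-cis-retinoic acid as agonist; on the % scale 0 is the no-effect control and ±100 the full control effect.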 As to conditions: HEK293T RXRa-UAS-bla, beta-lactamase ratio, antagonist mode; measured here: W530 green channel, cytotoxicity proxy. The method in brief: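 Beta-lactamase reporter inhibition, read as CCF4 fluorescence ratio (ex 405, em 460/530 nm) after 2 h at RT. HEK293T UAS-bla cells, 2500/well, were stimulated with 9-cis-RA at 500 or 100 nM final alongside test compound for 18 h at 37 C.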

In test [17] the target is Voltage-gated inwardly rectifying potassium channel KCNH2 (Homo sapiens) (UniProt Q12809). In words: qHTS Assay for Small Molecule Inhibitors of the Human hERG Channel Activity (AID 588834).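 Further: lower thallium flux fluorescence means stronger hERG block; nearly all actives have a fitted effect of over 50% in size.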 Further: potency means the concentration at half of the fitted maximal effect. The following applies: U2OS BacMam hERG, FluxOR thallium flux fluorescence; series mostly up to 92.2 µM. The procedure, abridged:
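In hERG-transduced U2OS cells, dye-loaded for 1 hr at room temperature in dark, test compounds incubated 10 min at 37 °C before thallium stimulation. AC50 values derived by Hill modelling of concentration-response.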

Test [18] is described as follows: qHTS assay for small molecule disruptors of the mitochondrial membrane potential - 5 hr assay (AID 651755; calls by dose curve; further: on the % scale 0 is the no-effect control and ±100 the full control effect; nearly all actives have a fitted effect of over 40% in size). The following applies: JC-1-type ratio dye; series mostly up to 92.2 µM. The procedure, abridged:
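Seed HepG2 overnight, add compound, incubate 5 hr at 37C and 5% CO2, stain 30 min with Mito-MPS, then measure monomer (490/535 nm) and aggregate (540/590 nm) fluorescence.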

The target in test [19] is Peroxisome proliferator-activated receptor alpha (Homo sapiens) (UniProt Q07869). In words: qHTS assay for small molecule agonists of the peroxisome proliferator-activated receptor alpha (PPARalpha) signaling pathway (AID 651778). Further: % of control where 0% means no effect. The following applies: PathHunter PPARalpha complementation, chemiluminescence, 6 h; stronger effect = higher value. The procedure, abridged: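 Cells plated at 2,000/well and held overnight at 37 C, 5% CO2, then compound added by pin tool for 6 hr; after PathHunter detection reagent and 60 min at room temperature, chemiluminescence from enzyme complementation was read.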

Test [20] in a line: qHTS assay for small molecule agonists of the antioxidant response element (ARE) signaling pathway measured by Nrf2-dependant transcriptional activity (AID 720636; active means well fitted curve in the direction sought with a large enough effect in the repeat runs; an effect the other way counts as inactive or inconclusive; further: % of control where 0% means no effect). The following applies: ARE-luc HepG2, Nrf2 luciferase reporter, 16 h; series mostly up to 92.4 µM. The procedure, abridged: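 We exposed ARE-luc HepG2 cells, seeded in assay medium with 1% dialyzed FBS and allowed 6 hr to adhere, to test compounds overnight (16 hr, 37 C) before measuring luciferase with ONE-Glo.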

Peroxisome proliferator-activated receptor alpha (Homo sapiens), sequence (Q07869 whole entry, looked up): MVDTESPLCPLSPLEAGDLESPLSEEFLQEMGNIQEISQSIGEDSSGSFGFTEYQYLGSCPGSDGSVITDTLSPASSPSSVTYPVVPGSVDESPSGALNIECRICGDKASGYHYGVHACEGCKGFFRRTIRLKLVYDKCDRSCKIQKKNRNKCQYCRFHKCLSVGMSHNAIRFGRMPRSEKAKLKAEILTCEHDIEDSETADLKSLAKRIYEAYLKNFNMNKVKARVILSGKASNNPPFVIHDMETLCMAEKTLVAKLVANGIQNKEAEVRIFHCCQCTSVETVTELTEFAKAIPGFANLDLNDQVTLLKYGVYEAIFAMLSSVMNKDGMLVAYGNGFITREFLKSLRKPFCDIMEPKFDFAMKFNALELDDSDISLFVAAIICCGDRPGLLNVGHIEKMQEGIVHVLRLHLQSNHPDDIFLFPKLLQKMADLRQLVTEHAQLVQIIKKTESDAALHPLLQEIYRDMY
Voltage-gated inwardly rectifying potassium channel KCNH2 (Homo sapiens), sequence (Q12809 whole entry, looked up): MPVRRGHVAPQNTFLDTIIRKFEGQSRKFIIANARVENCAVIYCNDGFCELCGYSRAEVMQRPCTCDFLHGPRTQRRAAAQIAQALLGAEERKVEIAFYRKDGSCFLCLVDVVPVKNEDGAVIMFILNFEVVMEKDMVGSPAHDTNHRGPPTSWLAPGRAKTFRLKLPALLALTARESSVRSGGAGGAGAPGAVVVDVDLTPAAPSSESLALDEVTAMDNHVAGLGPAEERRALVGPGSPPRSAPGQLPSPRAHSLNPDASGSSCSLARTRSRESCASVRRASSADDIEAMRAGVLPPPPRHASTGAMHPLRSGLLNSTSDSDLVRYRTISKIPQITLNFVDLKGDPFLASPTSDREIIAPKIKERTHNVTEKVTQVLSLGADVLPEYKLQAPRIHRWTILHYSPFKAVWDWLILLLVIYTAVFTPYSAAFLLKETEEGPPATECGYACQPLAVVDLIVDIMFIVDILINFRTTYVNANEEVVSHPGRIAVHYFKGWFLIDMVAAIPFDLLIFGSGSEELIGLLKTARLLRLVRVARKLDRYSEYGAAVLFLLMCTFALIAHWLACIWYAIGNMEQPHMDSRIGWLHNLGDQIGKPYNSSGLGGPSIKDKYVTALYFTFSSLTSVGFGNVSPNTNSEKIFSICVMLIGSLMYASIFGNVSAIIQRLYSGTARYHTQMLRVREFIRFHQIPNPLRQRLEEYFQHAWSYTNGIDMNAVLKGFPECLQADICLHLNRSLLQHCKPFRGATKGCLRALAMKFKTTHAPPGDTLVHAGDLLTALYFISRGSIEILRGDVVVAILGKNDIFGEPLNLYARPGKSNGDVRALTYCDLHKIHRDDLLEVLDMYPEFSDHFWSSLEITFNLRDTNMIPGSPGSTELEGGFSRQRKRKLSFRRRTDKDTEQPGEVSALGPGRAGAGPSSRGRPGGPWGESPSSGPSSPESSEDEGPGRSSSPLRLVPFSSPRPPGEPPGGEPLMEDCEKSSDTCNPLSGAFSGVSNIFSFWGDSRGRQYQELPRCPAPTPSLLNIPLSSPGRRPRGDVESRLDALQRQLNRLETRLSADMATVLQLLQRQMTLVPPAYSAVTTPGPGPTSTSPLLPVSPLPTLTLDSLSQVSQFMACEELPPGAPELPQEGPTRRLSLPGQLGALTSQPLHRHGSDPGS

As to `CC(O)CCl` (centres undefined), the Potency in test [1] was > 92 µM (inactive). The activity change, negative = cytotoxicity in test [2] is 4.45% (inactive). Also, the compound was classed as inactive in test [3], in test [4], in test [5] and in test [20]. In addition, the Potency result in test [6], in test [7], in test [8], in [9], in [10] and in test [11] was “inactive” throughout. For the same compound, the Potency entry in test [12], in test [13], in test [14], in test [17] and in [18] was “inactive” throughout. In addition, the max response in test [15] is -11.9% and -9.91%; in test [16], -12.9% and -6.32%; in test [19], -0.405% (inactive) and -1.63% (inactive).
Regarding `Clc1nc(Cl)nc(Nc2ccccc2Cl)n1`, in test [1], the Potency was > 92 µM (inactive). Also, the activity change, negative = cytotoxicity in test [2] is -3.86% (inactive). Besides, the compound was called inactive in test [3], in test [4] and in test [5]. The Potency entry in test [6], in test [7], in [8], in test [9], in test [10] and in test [11] was “inactive” in each case. The Potency entry in test [12], in [13], in test [14], in test [17] and in [18] was “inactive” each time. For the same compound, the max response in [15] is -6.76%; in [16] it was 1.32%; in test [19], 1.31% (inactive) and 8.11% (inactive).
`c1ccc(-c2ccccc2)cc1`: the Potency in test [1] is > 92 µM (inactive); in [17], 44.7 µM (active). Also, the activity change, negative = cytotoxicity in test [2] is -5.05% (inactive). In addition, the outcome in test [3], in test [4], in test [5] and in [20] was inactive. For the same compound, the Potency result in test [6], in test [7], in test [8], in [9], in test [10] and in test [11] was “inactive” each time. In addition, the Potency entry in test [12], in [13], in [14] and in test [18] was “inactive” each time. The max response is -1.55% and -17% in test [15]; -7.26% and -12.6% in [16]; -2.7% (inactive) and -1.05% (inactive) in test [19].
As for `C=CC(=O)OCC`, in [1], the Potency was > 92 µM (inactive). Also, in [2], the activity change, negative = cytotoxicity is -21.9% (inactive). In addition, the compound was called inactive in test [3], in test [4], in test [5] and in [20]. Moreover, the Potency result in test [6], in test [7], in test [8], in [9], in test [10] and in test [11] was “inactive” in each case. The Potency entry in [12], in test [13], in [14], in [17] and in test [18] was “inactive” in each case. Moreover, the max response was -5.05% in [15], -8.36% in [16] and -5.18% (inactive) in [19].
For `Cc1ccccc1N`, in test [1], the Potency was > 92 µM (inactive). In [2], the activity change, negative = cytotoxicity is -25.3% (inactive) and -5.05% (inactive). In addition, the outcome in test [3], in test [4], in test [5] and in [20] was inactive. Moreover, the Potency entry in [6], in test [7], in test [8], in test [9], in [10] and in test [11] was “inactive” throughout. Moreover, the Potency entry in test [12], in [13], in test [14], in test [17] and in test [18] was “inactive” each time. The max response in test [15] was 1.21% and 0.728%; in test [16], -2.57%; in test [19], -4.65% (inactive) and -3.69% (inactive).
With `N#CCCCl`, the Potency in test [1] is > 92 µM (inactive). Also, in test [2], the activity change, negative = cytotoxicity is -5.02% (inactive) and -15.1% (inactive). Further, the call in test [3], in test [4], in [5] and in test [20] was inactive. Besides, the Potency result in [6], in [7], in test [8], in test [9], in test [10] and in test [11] was “inactive” throughout. Also, the Potency entry in [12], in test [13], in test [14], in test [17] and in test [18] was “inactive” in each case. For the same compound, the max response in test [15] is 5.05% and -2.32%; in [16], 2.8% and 0.773%; in test [19], -3.2% (inactive) and -4.12% (inactive).
